# Assays:
# [1] = biological target: Tyrosine-protein kinase SYK (Homo sapiens) (UniProt P43405); conditions: at 10 µM
# [2] = biological target: T1, Mitogen-activated protein kinase kinase kinase 7 (Homo sapiens) (UniProt O43318); conditions: at 1 µM
# T1 sequence (whole entry): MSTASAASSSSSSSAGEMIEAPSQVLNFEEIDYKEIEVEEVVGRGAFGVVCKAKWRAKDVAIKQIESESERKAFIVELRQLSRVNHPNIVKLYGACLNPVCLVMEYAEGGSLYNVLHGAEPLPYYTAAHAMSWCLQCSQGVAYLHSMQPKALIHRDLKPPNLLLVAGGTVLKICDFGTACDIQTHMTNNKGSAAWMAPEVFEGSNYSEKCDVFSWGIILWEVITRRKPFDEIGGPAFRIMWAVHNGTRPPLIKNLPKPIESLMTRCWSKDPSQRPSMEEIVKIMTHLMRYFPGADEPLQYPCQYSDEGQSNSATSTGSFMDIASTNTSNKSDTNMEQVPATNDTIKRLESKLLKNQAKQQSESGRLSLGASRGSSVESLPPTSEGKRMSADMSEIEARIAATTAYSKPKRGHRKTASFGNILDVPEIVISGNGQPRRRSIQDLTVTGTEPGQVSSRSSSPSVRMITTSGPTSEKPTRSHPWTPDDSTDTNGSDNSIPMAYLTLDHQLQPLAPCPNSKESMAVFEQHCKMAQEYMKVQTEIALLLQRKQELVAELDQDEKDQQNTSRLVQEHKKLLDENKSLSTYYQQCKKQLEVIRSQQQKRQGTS
# [3] = biological target: T1, Mitogen-activated protein kinase kinase kinase 7 (Homo sapiens); conditions: at 10 µM
# [4] = biological target: T2, Serine/threonine-protein kinase TAO1 (Homo sapiens) (UniProt Q7L7X3); conditions: at 1 µM
# T2 sequence (whole entry): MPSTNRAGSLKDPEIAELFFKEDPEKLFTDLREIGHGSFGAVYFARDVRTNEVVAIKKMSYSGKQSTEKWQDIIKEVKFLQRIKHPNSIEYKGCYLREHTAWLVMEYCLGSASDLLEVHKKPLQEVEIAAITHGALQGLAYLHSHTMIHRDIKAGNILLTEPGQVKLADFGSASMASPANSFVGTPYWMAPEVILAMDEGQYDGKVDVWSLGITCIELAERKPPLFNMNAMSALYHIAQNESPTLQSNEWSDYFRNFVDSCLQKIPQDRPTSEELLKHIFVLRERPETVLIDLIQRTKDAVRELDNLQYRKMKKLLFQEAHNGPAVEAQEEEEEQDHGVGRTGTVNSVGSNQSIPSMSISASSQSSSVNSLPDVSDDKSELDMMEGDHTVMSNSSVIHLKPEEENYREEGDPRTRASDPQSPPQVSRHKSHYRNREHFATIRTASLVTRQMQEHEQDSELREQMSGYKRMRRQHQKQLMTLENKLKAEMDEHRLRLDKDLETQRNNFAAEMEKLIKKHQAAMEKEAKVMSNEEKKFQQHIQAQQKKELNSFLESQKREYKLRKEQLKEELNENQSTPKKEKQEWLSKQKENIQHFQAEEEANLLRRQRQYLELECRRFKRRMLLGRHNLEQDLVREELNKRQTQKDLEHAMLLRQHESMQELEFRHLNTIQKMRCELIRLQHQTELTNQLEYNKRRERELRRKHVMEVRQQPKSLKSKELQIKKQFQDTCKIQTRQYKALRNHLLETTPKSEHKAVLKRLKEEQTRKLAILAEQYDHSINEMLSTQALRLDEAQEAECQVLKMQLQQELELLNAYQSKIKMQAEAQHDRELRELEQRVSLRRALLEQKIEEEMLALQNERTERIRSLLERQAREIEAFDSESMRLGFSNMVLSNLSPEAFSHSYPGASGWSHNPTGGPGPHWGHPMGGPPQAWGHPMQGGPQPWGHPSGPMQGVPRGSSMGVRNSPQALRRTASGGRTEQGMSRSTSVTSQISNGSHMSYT
# [5] = biological target: T2, Serine/threonine-protein kinase TAO1 (Homo sapiens); conditions: at 10 µM
# [6] = biological target: T3, Serine/threonine-protein kinase TAO2 (Homo sapiens) (UniProt Q9UL54); conditions: at 1 µM
# T3 sequence (whole entry): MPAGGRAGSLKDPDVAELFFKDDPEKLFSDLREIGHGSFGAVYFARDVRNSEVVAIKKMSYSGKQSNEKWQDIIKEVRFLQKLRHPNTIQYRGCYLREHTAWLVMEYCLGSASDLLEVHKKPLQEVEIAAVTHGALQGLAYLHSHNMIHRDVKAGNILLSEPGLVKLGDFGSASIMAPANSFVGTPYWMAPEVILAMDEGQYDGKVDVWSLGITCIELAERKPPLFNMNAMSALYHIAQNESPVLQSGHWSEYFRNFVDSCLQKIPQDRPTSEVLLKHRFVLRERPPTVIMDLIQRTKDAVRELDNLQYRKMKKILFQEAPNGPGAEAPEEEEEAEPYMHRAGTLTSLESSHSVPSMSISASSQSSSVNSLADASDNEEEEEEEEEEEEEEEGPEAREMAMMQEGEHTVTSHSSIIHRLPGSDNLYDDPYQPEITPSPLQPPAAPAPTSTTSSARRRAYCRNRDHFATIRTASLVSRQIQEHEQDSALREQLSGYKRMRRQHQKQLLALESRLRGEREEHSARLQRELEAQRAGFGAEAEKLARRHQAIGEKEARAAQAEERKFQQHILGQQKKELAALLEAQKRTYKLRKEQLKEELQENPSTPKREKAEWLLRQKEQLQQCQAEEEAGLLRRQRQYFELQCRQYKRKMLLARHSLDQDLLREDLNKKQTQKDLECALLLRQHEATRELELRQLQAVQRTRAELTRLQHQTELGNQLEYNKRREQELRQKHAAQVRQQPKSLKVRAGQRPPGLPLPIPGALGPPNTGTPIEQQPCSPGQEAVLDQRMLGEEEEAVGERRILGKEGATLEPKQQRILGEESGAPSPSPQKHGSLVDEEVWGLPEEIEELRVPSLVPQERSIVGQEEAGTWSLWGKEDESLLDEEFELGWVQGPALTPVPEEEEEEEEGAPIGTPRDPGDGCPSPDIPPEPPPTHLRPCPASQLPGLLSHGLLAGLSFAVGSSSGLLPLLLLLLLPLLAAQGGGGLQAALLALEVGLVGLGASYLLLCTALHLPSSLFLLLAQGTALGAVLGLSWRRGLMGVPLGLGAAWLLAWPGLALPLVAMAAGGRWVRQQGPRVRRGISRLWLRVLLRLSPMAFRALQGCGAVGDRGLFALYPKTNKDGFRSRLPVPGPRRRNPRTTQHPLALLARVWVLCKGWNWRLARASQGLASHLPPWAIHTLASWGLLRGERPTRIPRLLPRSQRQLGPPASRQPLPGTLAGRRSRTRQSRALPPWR
# [7] = biological target: T3, Serine/threonine-protein kinase TAO2 (Homo sapiens); conditions: at 10 µM
# [8] = biological target: T4, Serine/threonine-protein kinase TAO3 (Homo sapiens) (UniProt Q9H2K8); conditions: at 1 µM
# T4 sequence (whole entry): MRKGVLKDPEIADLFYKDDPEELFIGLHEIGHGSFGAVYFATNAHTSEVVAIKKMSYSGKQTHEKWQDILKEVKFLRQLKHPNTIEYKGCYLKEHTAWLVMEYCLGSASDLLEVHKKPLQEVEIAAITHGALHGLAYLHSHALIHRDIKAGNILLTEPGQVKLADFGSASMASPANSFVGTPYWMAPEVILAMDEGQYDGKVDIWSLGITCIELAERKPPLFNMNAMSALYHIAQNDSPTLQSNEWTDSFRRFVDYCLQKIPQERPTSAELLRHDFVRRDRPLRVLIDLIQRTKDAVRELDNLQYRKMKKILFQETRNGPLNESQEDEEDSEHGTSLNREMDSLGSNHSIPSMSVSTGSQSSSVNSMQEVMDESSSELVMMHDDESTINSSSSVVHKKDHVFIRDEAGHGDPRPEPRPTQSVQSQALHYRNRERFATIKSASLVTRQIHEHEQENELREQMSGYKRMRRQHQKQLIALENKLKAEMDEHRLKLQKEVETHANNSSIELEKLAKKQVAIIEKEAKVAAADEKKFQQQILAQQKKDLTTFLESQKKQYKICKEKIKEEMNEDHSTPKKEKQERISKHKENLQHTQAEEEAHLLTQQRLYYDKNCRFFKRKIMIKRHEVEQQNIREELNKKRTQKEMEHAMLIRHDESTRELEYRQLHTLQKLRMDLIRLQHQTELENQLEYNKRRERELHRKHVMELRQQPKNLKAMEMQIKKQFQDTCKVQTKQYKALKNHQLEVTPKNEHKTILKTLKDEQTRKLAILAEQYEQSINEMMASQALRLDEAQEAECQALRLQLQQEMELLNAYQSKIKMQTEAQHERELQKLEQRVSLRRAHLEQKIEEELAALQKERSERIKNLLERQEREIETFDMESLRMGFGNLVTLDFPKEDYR
# [9] = biological target: T4, Serine/threonine-protein kinase TAO3 (Homo sapiens); conditions: at 10 µM
smiles,measurement,setting,value
Cc1cc2ncc(-c3ccccc3)nc2cc1C,residual activity,[1],108%
same,residual activity,[2],96%
same,residual activity,[3],95%
same,residual activity,[4],109%
same,residual activity,[5],101%
same,residual activity,[6],106%
same,residual activity,[7],91%
same,residual activity,[8],100%
same,residual activity,[9],101%

# From ChEMBL document CHEMBL2218924, “A broad activity screen in support of a chemogenomic map for kinase signalling research and drug discovery” (Biochem J, 2013)
